Source: PubChem BioAssay (National Center for Advancing Translational Sciences (NCATS))
IL1B secr inh = inhibitors of inflammasome signaling (IL-1 beta secretion); THP-1 LPS/ATP IL-1B secretion, AlphaLISA, 16 h; active compounds read low; activity change, % at 57.5 µM; 360,000 compounds, 4.7% hits; in the data active = activity change below about -50%; inconclusive = mostly about -30% to -49%
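Secreted IL-1B measured by AlphaLISA bead assay after 16 h compound exposure of THP-1 cells; compounds (final up to 57.5 uM) added 1 h before LPS (250 ng/mL) and ATP (1.25 mM) stimulation; lower signal means less secretion.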
TDP1 block = blocks human tyrosyl-DNA phosphodiesterase 1 | recombinant TDP1, AlphaScreen DNA substrate cleavage | 350,000 compounds, 0.28% hits | Potency, µM (highest dose often 130 µM), usual class: inhibitors | AID 485290 | Q9NUW8; also: nearly all actives have a fitted effect of over 40% in size
Target sequence (Q9NUW8 whole entry, looked up): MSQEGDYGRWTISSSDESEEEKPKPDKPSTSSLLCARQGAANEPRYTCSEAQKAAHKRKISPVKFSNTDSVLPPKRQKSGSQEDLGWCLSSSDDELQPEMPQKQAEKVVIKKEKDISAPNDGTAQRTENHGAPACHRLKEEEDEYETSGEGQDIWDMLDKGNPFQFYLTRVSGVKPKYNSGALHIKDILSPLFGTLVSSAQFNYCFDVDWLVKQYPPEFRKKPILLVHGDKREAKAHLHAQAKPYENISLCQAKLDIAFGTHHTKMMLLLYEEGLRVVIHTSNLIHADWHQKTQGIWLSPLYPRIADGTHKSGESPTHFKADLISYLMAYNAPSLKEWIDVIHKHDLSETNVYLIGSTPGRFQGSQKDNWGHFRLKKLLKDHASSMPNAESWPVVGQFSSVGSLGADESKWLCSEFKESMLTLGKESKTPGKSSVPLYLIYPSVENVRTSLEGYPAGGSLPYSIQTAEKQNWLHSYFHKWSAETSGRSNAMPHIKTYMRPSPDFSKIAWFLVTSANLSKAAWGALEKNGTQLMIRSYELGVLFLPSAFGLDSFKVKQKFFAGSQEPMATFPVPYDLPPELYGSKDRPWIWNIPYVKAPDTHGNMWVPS
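AlphaScreen read-out: signal falls as enzyme removes the 3' tyrosine-FITC from a 5'-biotinylated DNA oligo (15 nM, 5 min, RT). Enzyme was E. coli-made recombinant Tdp1 at 1 nM, exposed to compound for 15 min beforehand; beads 10 ug/ml, 10 min.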
CtBP-E1A blk = blocks the CtBP interaction with E1A; AlphaScreen GST-E1A/His-CtBP binding, 1536-well; active compounds read low; activity change, % (test concentration not listed); 340,000 compounds, 0.49% hits; AID 651724; in the data active = activity change below about -65%; inconclusive = mostly about -30% to -63%
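GST-E1A and His-tagged CtBP (125 nM each as 5X stock) were preincubated with pin-transferred compound for 2 h at 37 °C in the dark, then glutathione donor and nickel acceptor beads were added for 1 h before AlphaScreen reading.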
Six1-Eya2 inh = Six1/Eya2 interaction inhibition; AlphaScreen GST-Six1/His-Eya2 binding, biochemical; active compounds read low; AID 651725; Q15475+O00167; activity change, % (concentration not given with the values); 360,000 compounds, 0.56% hits; in the data active = activity change below about -65%; inconclusive = mostly about -30% to -63%
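GST-Six1 + His-Eya2 (5X stock: 250/500 nM); Tris pH 8.0, 300 mM NaCl, 0.05% BSA, 0.02% Tween 20; GSH donor/Ni acceptor beads; 1 h 37 °C dark; AlphaScreen readout.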
DT40 TDP1 CPT = growth inhibition of DT40 Tdp1-/-;hTDP1 cells with camptothecin (screen for TDP1 inhibitors) | chicken DT40 Tdp1-/-;hTDP1 cells + 20 nM CPT, ATP luminescence, 48 h | Potency, µM (titrated, usually from 46.2 µM), most hits filed as inhibitors | 420,000 compounds, 12% hits; also: nearly all actives have a fitted effect of over 55% in size
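Chicken DT40 Tdp1-/- cells stably complemented with human TDP1 were seeded at 400 cells/well in medium containing 20 nM camptothecin, exposed to pin-transferred compounds, and grown at 37 °C for at least 48 hr. Viability was read as ATP luminescence.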
TDP1 cell noCPT = qHTS for Inhibitors of human tyrosyl-DNA phosphodiesterase 1 (TDP1): qHTS in cells in absence of CPT; DT40 Tdp1-/- hTDP1 cells, no CPT, ATP luminescence, 48 h; 420,000 compounds, 15% hits; Potency, µM (highest dose often 46.2 µM), most hits filed as inhibitors; also: nearly all actives have a fitted effect of over 55% in size
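Luminescent ATP content (CellTiter-Glo) served as the growth readout. Knockout chicken DT40 cells expressing human TDP1 were exposed to compounds without camptothecin for a minimum 48 hr at 37 °C.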
Numbers stand for hits; – = inactive; ? = inconclusive; · = no result shown; [ ] = remark or other dose. The list is not random: actives were taken first. Their share in the collection is about 18%. Unless noted, calls follow the shape of the dose curve; as a rule, active = well fitted curve in the direction sought with a large enough effect; inconclusive = small, poorly fitted or top-dose-only effect, or another doubt; inactive = no such curve, though single readings can be large; an effect the other way counts as inactive or inconclusive.

SMILES	IL1B secr inh	TDP1 block	CtBP-E1A blk	Six1-Eya2 inh	DT40 TDP1 CPT	TDP1 cell noCPT
COC(=O)c1cc(NC(=O)CC2SC(=Nc3ccccc3)N(CCc3c[nH]c4ccccc34)C2=O)cc(C(=O)OC)c1 (stereo not given)	–	–	–	–	16.4µM	?
c1ccc(NC2=NCCN2CC2CCCC2)cc1	–	·	–	–	–	–
CCCCn1c(CCC(=O)O)nc2cc(S(=O)(=O)N3CCCC3)ccc21	–	–	–	–	–	–
COc1ccccc1N1CCN(CC(O)COc2c(OC)cccc2OC)CC1 (stereo not given)	–	–	–	–	16.4µM	?
COc1ccc(CN(Cc2ccccc2)C(=O)c2ccccc2)cc1COc1ccc(NC(C)=O)cc1	·	–	·	·	·	·
Cc1ccccc1C(=O)Nc1ccc2nc3n(c(=O)c2c1)CCCC3	?	·	–	–	–	–
O=C(NCc1nc2ccccc2[nH]1)c1cccc(Cl)c1	·	–	·	·	–	–
Cc1ccccc1CNC(=O)CC1C(=O)NCCN1Cc1c(F)cccc1Cl (stereo not given)	–	–	–	–	–	?
c1ccc(-c2ccc3c(n2)CCCO3)cc1	–	·	–	–	–	–
O=C(N/N=C\c1ccc2c(c1)OCO2)c1ccc(Cn2cc(Br)c([N+](=O)[O-])n2)o1	–	–	–	–	–	–
COc1ccc(CCNC(=O)c2cc(-c3ccncc3)nc3c(Cl)cccc23)cc1OC	–	–	–	–	21µM	21µM
Cc1ccc(SCCNC(=S)Nc2ccc(C)cc2C)cc1	–	–	–	–	–	–
COc1ccc(-c2c(-c3ccc(O)cc3O)n[nH]c2C)cc1OC	–	–	–	–	?	18µM
COc1ccccc1NC(=O)c1cc2n(n1)C(C(F)(F)F)CC(c1ccc3c(c1)OCO3)N2 (stereo not given)	?	–	–	–	16.4µM	18.4µM
COCC(C)(C)COS(N)(=O)=O	–	·	–	–	–	–
COC(=O)c1ccc(C2C(C(=O)OCC(C)C)=C(C)N=C3SCCC(=O)N32)cc1 (stereo not given)	–	–	–	–	–	?
O=C(Nc1nc(-c2ccc(Oc3ccccc3)cc2)cs1)C1=COCCO1	–	–	–	–	?	11.6µM
COc1ccc(CN(Cc2ccccc2)C(=O)c2cccc(C#N)c2)cc1COc1ccc(NC(C)=O)cc1	·	–	·	·	8.91µM	14.1µM
COc1ccc(OC)c(/C=C/c2c3ccccc3cc[n+]2C)c1	·	·	·	·	2.2µM	1.4µM
CCn1c(=O)c2cc(C(=O)NC3CCCCCC3)sc2c2ccccc21	·	–	·	·	16.4µM	16.4µM
CC1CCN(CC[S-])CC1.O.O.[Cl][Pt]	·	·	·	·	1.3µM	1.6µM
Cc1cccc(N2C(=O)CCC2=O)c1	–	–	–	–	–	–
CCOC(=O)CN1C(=O)S/C(=C/c2ccc(N3CCCCC3)o2)C1=O	–	–	–	–	–	–
COc1ccccc1CNC(=O)c1ccc(-c2ccccc2C(F)(F)F)o1	–	–	·	–	20.6µM	20.6µM
COc1cc(OC)cc(C(=O)NNC(=O)c2ccc3ccccc3n2)c1	–	–	–	–	5.17µM	5.17µM
SMILES	IL1B secr inh	TDP1 block	CtBP-E1A blk	Six1-Eya2 inh	DT40 TDP1 CPT	TDP1 cell noCPT
COc1cc2c(cc1OC)C(c1ccccc1)NCC2 (stereo not given)	–	·	–	–	–	–
O=C(CCCn1c(=O)[nH]c2ccsc2c1=O)N1CCCCC1	–	–	–	–	–	–
Cc1ccccc1Nc1nc(N)nc(CSc2n[nH]c(N)n2)n1	–	–	–	–	–	–
CC1(C)CC2CC(C)(CN2C(=O)c2ccc([N+](=O)[O-])cc2)C1 (stereo not given)	–	?	·	–	20.6µM	?
COc1cc(N)c(Cl)cc1C(=O)OCC(=O)Nc1ccc(N2CCOCC2)cc1	–	–	·	–	–	–
Cc1ccc(OCC(O)CN2CCCC2)cc1 (stereo not given)	–	·	–	–	–	–
O=C(NCC1CCCO1)c1ccc([N+](=O)[O-])s1 (stereo not given)	–	·	?	–	13µM	25.9µM
O=C(Nc1ccc(S(=O)(=O)N2CCCCC2)cc1)C1CCCN(C(=O)c2ccc(Cl)cc2)C1 (stereo not given)	–	–	–	–	?	20.6µM
Cc1ccc(N2CCN(/N=C/C3=C(N4CCOCC4)C(=C\c4ccccc4)/CC3)CC2)cc1	–	·	–	–	–	–
CC1(C)COC(/C=C/c2ccc([N+](=O)[O-])cc2)=N1	-102	–	–	–	?	16µM
Cc1cccc(C)c1NC(=O)Cn1nnc(C(=O)NCc2ccc(F)cc2)c1N	·	–	·	·	–	–
O=C(Nc1cccc(F)c1)C1CCCN(C(=O)c2ccc(Cl)cc2)C1 (stereo not given)	–	–	–	–	20.6µM	18.4µM
Cc1ccc(-c2csc(N3CCN(c4cc5c(cc4Cl)nc(C)n5CCN4CCCCC4)CC3)n2)cc1	–	·	–	–	?	?
Nc1ncnc2c1ncn2[C@@H]1O[C@H](COS(=O)(=O)O)[C@@H](O)[C@H]1O	–	–	–	–	?	18.4µM
NCC1CC2c3ccccc3C1c1ccccc12 (stereo not given)	-78	·	–	–	–	?
